Among the test systems are MDA-MB-435 melanoma; SW-620 colon; MCF7 breast; HCT-116 colon; HCC-2998 colon; KM12 colon.
Common to all, as to assay: NCI-60 one-dose screen, 48 h (100 = growth as untreated, 0 = no growth, -100 = all killed)
Common to all, as to conditions: 10 µM unless noted

This is an account of results in PubChem BioAssay (NCI).

This is part of a sample that, as a whole, favours compounds with a hit. Of some 83,000 tested, about 20% had one in any assay.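 Negative percent growth values reflect cell death: -40 means 40% of the cells present at the start died, and -100 means all died.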 A number with no mark means an inactive call. Calls of active or inactive are those of the source. Rule for the calls: active = growth percent below 10; inactive = the rest.

For the molecule `CCCCCCC/C=C/[C@H]1O[C@]23C(=O)C[C@@]4(C[C@@H](OC5OC(CO)C(O)C(O)C5O)C[C@@H]4[C@H]2C=C1C)OC3=O` (stereo partly drawn), the growth is 3.95% (active) in the experiment with MDA-MB-435 melanoma; 9.92% (active) in the experiment on SW-620 colon; 14.4% in the experiment with MCF7 breast; 1.7% (active) in the experiment on HCT-116 colon; 31.3% with HCC-2998 colon; 28.6% in the experiment with KM12 colon.
For `COc1ccc2[nH]c(-c3ccccc3)c(C=C(C#N)C#N)c2c1`, the growth in the experiment on MDA-MB-435 melanoma was -55.1% (active); in the experiment with SW-620 colon, 25.1%; with MCF7 breast, 17.1%; in the experiment with HCT-116 colon it was 23.5%; in the experiment on HCC-2998 colon, 49.3%; in the experiment on KM12 colon, 18.6%.
As for `CCCn1c2cc(OCc3cn(-c4ccc(Cl)cc4)nn3)ccc2c2ccnc(C)c21`, the growth is 101% in the experiment on MDA-MB-435 melanoma; 74.8% in the experiment with SW-620 colon; 73.3% in the experiment with MCF7 breast; 41.6% in the experiment on HCT-116 colon; 92.7% with HCC-2998 colon; 74.1% in the experiment with KM12 colon.
Regarding `CC1(C)CC[C@]2(c3nnc(-c4ccncc4)o3)CC[C@]3(C)C(=CC[C@@H]4[C@@]5(C)CCC(=O)C(C)(C)[C@@H]5CC[C@]43C)[C@@H]2C1`, the growth is 79.6% with MDA-MB-435 melanoma; 85.2% in the experiment with SW-620 colon; 64.6% in the experiment on MCF7 breast; 61.3% in the experiment with HCT-116 colon; 94.8% in the experiment on HCC-2998 colon; 93.8% in the experiment with KM12 colon.
On to `C#C[C@@]1(O)[C@@H](CO)O[C@@H](n2ccc3c(N)ncnc32)[C@@H]1O`, for which the growth with MDA-MB-435 melanoma was -28.9% (active); in the experiment with SW-620 colon, 1.33% (active); in the experiment on MCF7 breast, 3.61% (active); in the experiment on HCT-116 colon, 5.2% (active); in the experiment on HCC-2998 colon it was -44.2% (active); in the experiment with KM12 colon it was 0.307% (active).
Regarding `CC(=O)O[C@@H]1C[C@]2(C)[C@H]3[C@H](O)C[C@@H]4C5=CC(C)(C)CC[C@]5(C)CC[C@@]4(C)[C@]3(C)CC[C@H]2C(C)(C)[C@H]1O`, the growth is 99.8% in the experiment on MDA-MB-435 melanoma, 98.7% with SW-620 colon, 107% in the experiment with HCC-2998 colon and 105% in the experiment with KM12 colon.
As to `CCN1CCC[C@H]1c1cc(O)c2c(c1OC)C[C@H]1C[C@H]3[C@H](N)C(=O)C(C(N)=O)=C(O)[C@@]3(O)C(=O)C1=C2O`, the growth in the experiment with MDA-MB-435 melanoma was -4.48% (active); with SW-620 colon it was 1.96% (active); with MCF7 breast, 0.852% (active); in the experiment with HCT-116 colon, -4.51% (active); in the experiment on HCC-2998 colon it was -6.34% (active); in the experiment with KM12 colon, 5.97% (active).
As to `O=C1CC23OC(C(O)c4ccccc4N12)C1C(c2ccccc2)=NOC13` (stereo not drawn), the growth was -28% (active) with MDA-MB-435 melanoma; 29.2% in the experiment with SW-620 colon; 26.4% in the experiment on MCF7 breast; 21.3% with HCT-116 colon; 85.2% in the experiment on HCC-2998 colon; 28.9% with KM12 colon.
For the molecule `COc1ccc(-c2[nH]c3ccccc3c2C=C(C#N)C#N)cc1`, the growth is -34.6% (active) with MDA-MB-435 melanoma; 20.5% in the experiment on SW-620 colon; 4.01% (active) in the experiment on HCT-116 colon; -39.2% (active) in the experiment with HCC-2998 colon; 3.41% (active) with KM12 colon.
The corresponding values for `O=C(CCCCCCCCC(=O)Nc1cccc(C2=NCCN2)c1)Nc1cccc(C2=NCCN2)c1` are 99.2%, 97.1%, 98.3%, 95.7% and 95.5%.
For the molecule `COC(=O)c1nc(-c2ccccc2)oc1S(=O)(=O)n1nc(-c2ccccc2)cc1N`, the growth is 63.6% in the experiment with MDA-MB-435 melanoma; 10.9% in the experiment on SW-620 colon; 80.9% in the experiment with MCF7 breast; 84.8% with HCT-116 colon; 108% in the experiment on HCC-2998 colon; 92.2% with KM12 colon.
Turning to `COc1cc(NCC(=O)Nc2cc(Nc3ccc(C)cc3)ncn2)c(Cl)c(OC)c1Cl`, the growth in the experiment on MDA-MB-435 melanoma is 102%; in the experiment with SW-620 colon, 103%; with MCF7 breast it was 78.6%; in the experiment on HCT-116 colon, 88.4%; in the experiment on HCC-2998 colon, 92.6%; in the experiment on KM12 colon, 87.5%.
Consider `CC(C)(C)c1nn(-c2ccccc2)c2c1COCN2Cc1ccc(Cl)cc1`, for which the growth with MDA-MB-435 melanoma was 100%; with SW-620 colon, 82.9%; in the experiment on MCF7 breast it was 80.1%; in the experiment with HCT-116 colon, 62.8%; in the experiment with HCC-2998 colon, 51.9%; with KM12 colon it was 86.4%.
Consider `CCCCc1n(Cc2ccc3ccccc3c2)c2ccccc2[n+]1Cc1ccc2ccccc2c1`, for which the growth in the experiment with MDA-MB-435 melanoma was -93.6% (active); with SW-620 colon it was -79.8% (active); in the experiment with MCF7 breast it was -85.6% (active); with HCT-116 colon, -83.2% (active); in the experiment on HCC-2998 colon it was -80.6% (active); in the experiment with KM12 colon, -82.9% (active).
In the case of `C=C1C(=O)O[C@H]2[C@H]1CC/C(COC(=O)NCc1nc3ccccc3[nH]1)=C\CC[C@@]1(C)O[C@@H]21`, the growth in the experiment with MDA-MB-435 melanoma is 63.1%; with MCF7 breast, 36.5%; with HCT-116 colon, 47.5%; with HCC-2998 colon, 104%; in the experiment with KM12 colon, 99.3%.
Consider `O=C(NC[C@H](O)CN1CCc2ccccc2C1)c1cc(NC2COC2)ncn1`, for which the growth with MDA-MB-435 melanoma is 95.1%; in the experiment with SW-620 colon it was 93.8%; with MCF7 breast, 80.2%; in the experiment on HCT-116 colon, 86.7%; with HCC-2998 colon it was 98.8%; in the experiment on KM12 colon it was 98.1%.
On to `CCN1CCN(c2ccc(NC(=O)Nc3nc4ccc(-c5ccccc5OC)cc4s3)cc2)CC1`, for which the growth is -85.5% (active) in the experiment with MDA-MB-435 melanoma; -70% (active) with SW-620 colon; -70.8% (active) with MCF7 breast; -82.3% (active) in the experiment on HCT-116 colon; -88.1% (active) with HCC-2998 colon; -83.5% (active) in the experiment with KM12 colon.
On to `Nc1cc(N)c(S(=O)(=O)O)cc1N=Nc1cc([N+](=O)[O-])ccc1O`, for which the growth was 112% in the experiment with MDA-MB-435 melanoma; 108% in the experiment with SW-620 colon; 94.7% in the experiment on MCF7 breast; 94% in the experiment with HCT-116 colon; 109% in the experiment on HCC-2998 colon; 106% with KM12 colon.
In the case of `O=C(O)CCNC1CCCCC1`, the growth in the experiment with MDA-MB-435 melanoma is 117%; in the experiment with SW-620 colon, 101%; with MCF7 breast, 87.5%; with HCT-116 colon, 92.6%; in the experiment on HCC-2998 colon, 86.4%; with KM12 colon, 99.7%.
Regarding `CCC[S@@](=O)c1ccc2nc(NC(=O)OC)[nH]c2c1`, the growth is 16.6% in the experiment on MDA-MB-435 melanoma; 71% with SW-620 colon; 61.9% in the experiment with MCF7 breast; 79.6% in the experiment with HCT-116 colon; 90% in the experiment with HCC-2998 colon; 65.6% in the experiment on KM12 colon.
For `O=C(O)C(C(=O)O)c1cccc2ccccc12`, the growth is 102% with MDA-MB-435 melanoma; 99.1% in the experiment on SW-620 colon; 98.1% in the experiment with MCF7 breast; 102% with HCT-116 colon; 104% in the experiment with HCC-2998 colon; 109% in the experiment on KM12 colon.
Turning to `COc1cc(/C=C/C(=O)/C=C/c2cc3ccc(Cl)cc3[nH]c2=O)ccc1O`, the growth with MDA-MB-435 melanoma is 36%; in the experiment with SW-620 colon it was 29.7%; in the experiment on MCF7 breast it was 57.8%; with HCT-116 colon, 2.1% (active); with HCC-2998 colon, 86.3%; in the experiment with KM12 colon it was 81.3%.
For `CCOC(=O)C1=C(C)n2nc(CC#N)c(C#N)c2NC1c1ccc(CC)cc1` (stereo not drawn), the growth with MDA-MB-435 melanoma was 98.5%; in the experiment with SW-620 colon it was 97.6%; in the experiment on MCF7 breast, 88.7%; in the experiment with HCT-116 colon, 95.4%; in the experiment on HCC-2998 colon, 97.6%; with KM12 colon, 97%.
Take `C#CC[C@@H]1C[C@]2(C)[C@H]3CC[C@@H]4[C@H]5[C@H](C(=C)C)CC[C@]5(C(=O)O)CC[C@@]4(C)[C@]3(C)CC[C@H]2C(C)(C)[C@H]1O`: the growth in the experiment on MDA-MB-435 melanoma is 68.5%; in the experiment with SW-620 colon it was 33.1%; with HCT-116 colon, 9.2% (active); in the experiment with HCC-2998 colon, 64.7%; in the experiment on KM12 colon it was 24.8%.
